Sampled rows, rich in hits. Any-hit rate of the full collection: about 19%.
BCR signal inh: blocks chronic active B-cell receptor signaling; ABC-DLBCL IkBa-CBG/CBR reporter, luminescence ratio, 4 h; Potency, µM (doses to about 46.1 µM), inactives show at the highest dose activity change, negative = inhibition, most hits filed as inhibitors; 340,000 tested, 0.05% active; AID 493014; active means well fitted inhibition curve with a large enough effect in the signal ratio, with a control signal flat, not every such curve was filed as active; inconclusive means small, poorly fitted or top-dose-only effect, or effect the other way, or a change in a side signal; the % refers to the signal ratio;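 further: potency means the concentration at half of the fitted maximal effect; plate controls were basal doxycycline-induced cells for no effect and cells given 10 µM MG132 for full effect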
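Concentration-response series (up to 46 uM) were applied to TMD8 dual-reporter cells for 4 h at 37C with doxycycline. Green/red ratio, after filter-overlap correction, defined %Activity; red signal alone was normalised to basal cells and zero luminescence.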
IL1B secr inh: blocks inflammasome-driven IL-1 beta release; AID 743279; THP-1 LPS/ATP IL-1B secretion, AlphaLISA, 16 h; active compounds read low; 360,000 tested, 4.7% active; activity change, % at 57.5 µM; in the data active means activity change below about -50%; inconclusive means mostly about -30% to -49%; further: on the % scale 0 is the no-effect control and ±100 the full control effect
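THP-1 cells pretreated 1 hr with compounds (up to 57.5 uM final), then stimulated with LPS (250 ng/mL final) plus ATP (1.25 mM final); secreted IL-1B measured by AlphaLISA after 16 hr, decreased signal indicating inhibition.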
TDP1 cell noCPT: qHTS for Inhibitors of human tyrosyl-DNA phosphodiesterase 1 (TDP1): qHTS in cells in absence of CPT; DT40 Tdp1-/- hTDP1 cells, no CPT, ATP luminescence, 48 h; Potency, µM (titrated, usually from 46.2 µM), for the others: top-dose activity change, negative = growth inhibition, most hits filed as inhibitors; 420,000 tested, 15% active; further: potency means the concentration at half of the fitted maximal effect; on the % scale 0 is the no-effect control and ±100 the full control effect; nearly all actives have a fitted effect of over 55% in size
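No-CPT arm: Tdp1-/-;hTDP1 DT40 cells (400/well) plus compounds, incubated ≥48 hr at 37 °C. Readout CellTiter-Glo luminescence.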
DT40 TDP1 CPT: growth inhibition of DT40 Tdp1-/-;hTDP1 cells with camptothecin (screen for TDP1 inhibitors) | chicken DT40 Tdp1-/-;hTDP1 cells + 20 nM CPT, ATP luminescence, 48 h | Potency, µM (titrated, usually from 46.2 µM), for inactives: top-dose activity change, negative = growth inhibition, most hits filed as inhibitors | 420,000 tested, 12% active; further: potency means the concentration at half of the fitted maximal effect; on the % scale 0 is the no-effect control and ±100 the full control effect; nearly all actives have a fitted effect of over 55% in size
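Chicken DT40 Tdp1-/- cells stably complemented with human TDP1 were seeded at 400 cells/well in medium containing 20 nM camptothecin, exposed to pin-transferred compounds, and grown at 37 °C for at least 48 hr. Viability was read as ATP luminescence.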
MCF10A rerep: induces DNA re-replication in MCF 10a normal breast cells. AID 624296. MCF 10A DNA re-replication, Hoechst nuclear intensity, 48 h. Potency, µM (highest dose often 46.1 µM), for inactives: top-dose activity, positive = re-replication, usual class: activators. 350,000 tested, 2.9% active; further: potency means the concentration at half of the fitted maximal effect; % of control where 0% means no effect; nearly all actives have a fitted effect of over 50% in size
SW480 rerep: induces DNA re-replication in SW480 colon adenocarcinoma cells | SW480 DNA re-replication, Hoechst DNA content imaging, 48 h | Potency, µM (series often up to 46.1 µM), inactives show at the top dose re-replication activation, usual class: activators | 340,000 tested, 1.8% active; further: potency means the concentration at half of the fitted maximal effect; % of control where 0% means no effect; nearly all actives have a fitted effect of over 55% in size
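250 cells/well; 23 nL cpd via pin tool; 48 hr, 37 C, 5% CO2; Hoechst 40 min; imager read of total nuclear intensity, ex 405/em 500-530 nm.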
* marks the source's active call; other numbers are inactive results; ? = inconclusive; nt = not tested or not shown; ! = a repeat was not active; [ ] = dose if it differs, or a comment. Unless noted, the call rests on the fitted dose curve; in most records, active means well fitted curve in the direction sought with a large enough effect; inconclusive means small, poorly fitted or top-dose-only effect, or another doubt; inactive means no such curve, though single readings can be large; an effect the other way counts as inactive or inconclusive.

SMILES	BCR signal inh	IL1B secr inh	TDP1 cell noCPT	DT40 TDP1 CPT	MCF10A rerep	SW480 rerep
CC(C)CN1C(=O)CSCC1(C)C(=O)Nc1ccc2c(c1)OCCO2 (stereo not drawn)	nt	-16	-19%	-24%	nt	nt
CCCCC	nt	nt	0%	-10%	-2%	-2%
Cc1ccc(NC(=O)CN(C)C(=O)c2ccc(Cl)c([N+](=O)[O-])c2)cc1	?	-85*	?	?	3%	1%
COc1ccc(-c2cc(C(=O)Nc3c(C)nn(Cc4ccccc4Cl)c3C)no2)cc1OC	1%	-16	?	?	29%	-2%
O=S1(=O)N[C@@H](Cc2ccccc2)COc2cccc(N3CCSCC3)c21	nt	12	?	-18%	nt	nt
CCN(CC(=O)NCc1cccs1)C(=O)c1cccc(S(=O)(=O)N2CC(C)OC(C)C2)c1 (stereo not drawn)	-6%	-16	-8%	-21%	1%	-13%
CCN(CC)Cc1cc2[nH]c3c4ccc(Cl)cc4ncc3c2cc1OC	?	-11	5µM*	3.2µM*	-4%	-3%
CCc1ccc(CNC(=O)C2CCN(S(=O)(=O)N3CCCCC3)CC2)cc1	nt	-19	23µM*	?	nt	nt
CCC(=O)N(c1nnc(SC(C)C(=O)Nc2ccc(N3CCOCC3)cc2)s1)C1CC1 (stereo not drawn)	nt	-9	-21%	-4%	nt	nt
CCN(C(=O)COC(=O)c1ccc(SC)cc1OC)C1CCS(=O)(=O)C1 (stereo not drawn)	-14%	11	7%	-4%	8%	-2%
CC(=O)c1ccc(OCCOc2ccc(C#N)cc2)cc1	13%	17	?	?	11%	1%
CCc1nc2ccc(C(=O)NCC3CCCCC3)cn2c1N(C)Cc1nccs1	nt	-8	21µM*	16µM*	nt	nt
CCOC(=O)C1=C(C)N=c2s/c(=C3\C(=O)Nc4ccccc43)c(=O)n2C1c1ccc2c(c1)OCO2 (stereo not drawn)	-21%	13	?	?	3%	0%
Cc1cc(N2CCCCCC2)nc(-c2ccccc2O)n1	17%	-8	?	?	?	?
COc1cccc(Nc2nc(C(N)c3ccccc3Cl)cs2)n1 (stereo not drawn)	nt	?	15µM*	21µM*	nt	nt
Cc1ccc2c(c1Br)C(O)(CC(=O)c1ccc(F)cc1)C(=O)N2 (stereo not drawn)	?	nt	?	-16%	nt	nt
CC1c2cc3c(cc2CCN1C(=O)c1cccc(F)c1)OCCCO3 (stereo not drawn)	?	-14	?	21µM*	?	13%
CCn1c(CCNC(=O)c2ccc(C)cc2)nnc1SCc1ccc(Cl)c(Cl)c1	-4%	?	23µM*	21µM*	-5%	-2%
CCCCCCOc1ccc(/C(C)=N/NC2=NCCN2)cc1	?	-56*	?	?	47%	2%
COC(=O)c1ccc(COc2ccccc2/C=C(\C#N)C(=O)Nc2c(C)cccc2C)cc1	?	-79*	13µM*	13µM*	8.2µM*	24%
CC(C)COC(=O)Cn1nnc2sc(-c3ccccc3)cc2c1=O	nt	nt	-23%	-23%	nt	nt
CCc1ccc(O)c(C(=O)c2cnc3cc(-c4ccc(C)cc4)nn3c2)c1	nt	nt	-5%	?	nt	nt
CC(=O)c1c(C)[nH]c(C(=O)Nc2ccc(C)c(S(=O)(=O)N(C)C)c2)c1C	?	23	?	?	1%	-17%
Cc1ccc(Cn2c(C3CCCN3c3nc(C)cs3)nc3cc(C(F)(F)F)ccc32)cc1 (stereo not drawn)	19%	-18	21µM*	?	15%	-1%
COc1cc2ncc3c(-c4ccccc4)nn(CC(=O)NC4CCCCC4)c3c2cc1OC	nt	nt	15µM*	15µM*	nt	nt
SMILES	BCR signal inh	IL1B secr inh	TDP1 cell noCPT	DT40 TDP1 CPT	MCF10A rerep	SW480 rerep
Cc1c2cnn(CC(=O)Nc3c(F)c(F)cc(F)c3F)c(=O)c2c(C)n1Cc1ccc(F)cc1	0%	nt	nt	nt	nt	nt
Cc1cc(C)n(-c2ccc(C(=O)N3CCN(S(=O)(=O)c4ccc(Br)cc4Cl)CC3)cc2)n1	nt	?	16µM*	23µM*	nt	nt
Cc1ccc(-n2ncc3c(=O)[nH]c(SCC(=O)N4CCN(c5ccccc5)CC4)nc32)cc1	1%	4	?	?	?	-3%
CCOc1ccc(-c2nonc2NC(=O)c2oc3cc(C)c(C)cc3c2C)cc1OCC	nt	nt	?	-1%	nt	nt
Nc1[nH]c(C(=O)c2ccccc2)c(-c2ccc(Br)cc2)c1C(=O)NCCc1c[nH]c2ccccc12	nt	?	18µM*	?	nt	nt
Cc1ccc(NC(=O)Cn2nc(C(=O)O)c3ccccc3c2=O)cc1S(=O)(=O)N1CCCCCC1	nt	0	?	?	8%	-2%
Cn1c(=O)c2c(ncn2Cc2ccccc2)n(C)c1=O	?	35	-29%	?	?	9%
CN(C)c1nc(N)nc(CSc2nnnn2-c2ccc(F)cc2)n1	-22%	32	-24%	-35%	?	-18%
CCN(c1ccccc1)S(=O)(=O)c1ccc(C(=O)Nc2ccncc2)cc1	0%	-15	21µM*	23µM*	23%	0%
Clc1ccc(/C=N/Nc2ncnc3ccccc23)cc1Cl	?	-8	21µM*	21µM*	?	-6%
O=C(CN1C(=O)NC2(CCCCCC2)C1=O)NCc1ccccc1Cl	1%	-4	-5%	-29%	12%	-8%
CCc1nnc(NC(=O)CSc2nc3c(c(=O)n2CC)SC(C)C3)s1 (stereo not drawn)	?	38	12µM*	18µM*	2%	-19%
